# Unmarked numbers belong to inactive results. The rule behind the calls is not given here.
# System: Aerobactin synthetase IucA (Klebsiella pneumoniae hvKP1)
# Assay: Biochemical IucA enzyme inhibition primary screen of the Spectrum library (AID 1346200);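 note: 100% = wells without compound and 0% = wells lacking enzyme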
# Conditions: malachite green pyrophosphate, A620, at 8 µM, hits give low values
row,SMILES,activity remaining [%]
1,Oc1c(Cl)cc(Cl)c2cccnc12,113
2,Cc1onc(-c2ccccc2)c1C(=O)NC1C(=O)N2[C@@H]1SC(C)(C)[C@@H]2C(=O)O (stereo not given in full),106
3,O=C(O)/C=C(\CC(=O)O)C(=O)O,89.8
4,NCCC(=O)N[C@@H](Cc1cnc[nH]1)C(=O)O,106
5,O=C(O)[C@H](O)[C@@](O)(Cc1ccc(O)cc1)C(=O)O,103
6,NC(COCc1ccccc1)C(=O)O (stereo not given),105
7,COc1ccc2c(=O)c(CC(=O)O)coc2c1,117
8,CCOC(=O)OC(C)OC(=O)C1N2C(=O)C(NC(=O)[C@H](N)c3ccccc3)C2SC1(C)C (stereo not given in full),104
9,Nc1ccc(C(=O)O)c(O)c1,108
10,Cc1cc(=O)c2c(O)cc(O)c(C)c2o1,99.3
11,O=C(CCCN1CCN(c2ccccn2)CC1)c1ccc(F)cc1,124
12,COC1=C(O)C(=O)c2c(cc3oc(C(C)=O)c(O)c3c2O)C1=O,108
13,CCCCCC/C=C\CCCCCCCc1cccc(O)c1C(=O)O,112
14,CC(=O)O[C@@H]1C[C@@]23C[C@@]24CC[C@H](O[C@@H]2OC[C@@H](O)[C@H](O)[C@H]2O)C(C)(C)C4CCC3[C@]2(C)C[C@@H]3OC4(C[C@@H](C)[C@@H]3[C@@]12C)O[C@H](O)[C@]1(C)O[C@H]41 (stereo not given in full),87.7
15,O=C(Cn1ccnc1[N+](=O)[O-])NCCO,111
16,CC1(C)C[C@@H]2C(=O)CC[C@H]3O[C@]3(C)CC[C@H]21,110
17,COc1cc(OC)c(-c2c(OC)cc(OC)cc2OC)c(OC)c1,106
18,NS(=O)(=O)c1cc2c(cc1Cl)NC(CSCc1ccccc1)=NS2(=O)=O,113
19,COc1cc2cc3c4cc(OC)c(OC)cc4cc[n+]3c(C)c2cc1OC,95.4
20,C=C1C2CC[C@@]3(C)[C@H](c4ccoc4)OC(=O)C[C@]13O[C@H]1CC(=O)C(C)(C)[C@H](C(O)C(=O)OC)[C@@]21C (stereo not given in full),95.2

row,SMILES,activity remaining [%]
1,CN1CCCC(n2nc(Cc3ccc(Cl)cc3)c3ccccc3c2=O)CC1 (stereo not given),106
2,CCCC(=O)Nc1ccc(OCC(O)CNC(C)C)c(C(C)=O)c1 (stereo not given),120
3,CCC(CCC(C)C1CCC2C3CC=C4C[C@@H](OC(C)=O)CC[C@]4(C)C3CC[C@]12C)C(C)C (stereo not given in full),114
4,Nc1nc(N)c2nc(CNc3ccc(C(=O)NC(CCC(=O)O)C(=O)O)cc3)cnc2n1 (stereo not given),102
5,CC(=O)Oc1cc2c(c(C)c1OC(C)=O)CC=C1[C@@]2(C)CC[C@@]2(C)C3C[C@](C)(C(=O)O)CC[C@]3(C)CC[C@]12C (stereo not given in full),95.9
6,CCN(CC)CCNc1ccc(CO)c2sc3ccccc3c(=O)c12,114
7,O=C(/C=C/c1ccccc1)c1ccc(O)cc1,95.4
8,Cc1cccc(Nc2ccccc2C(=O)O)c1C,111
9,CCCCOc1ccc(OCCCN2CCOCC2)cc1,104
10,Nc1ccc(S(=O)(=O)Nc2ccccn2)cc1,97.8
11,CC(C)(C)NC[C@@H](O)COc1nsnc1N1CCOCC1,99.4
12,CC1=CC(=O)C2C(C)(C)CCC[C@]2(C)[C@@]1(O)CCc1ccoc1 (stereo not given in full),105
13,CC1CCC(NC(=O)N(CCCl)N=O)CC1 (stereo not given),106
14,C=CCc1ccc(O)c(OC)c1,115
15,CC1Cc2ccccc2N1NC(=O)c1ccc(Cl)c(S(N)(=O)=O)c1 (stereo not given),101
16,N[C@@H](Cc1cc(I)c(Oc2ccc(O)c(I)c2)c(I)c1)C(=O)O,125
17,COc1cccc2c1CCC1=CC(=O)CC[C@@]12C,111
18,Cc1cc(O)cc(C)c1Cl,94.5
19,OCC(S)CS (stereo not given),91.4
20,CC[C@H]1CN2CCc3cc(OC)c(OC)cc3C2C[C@@H]1CC1NCCc2cc(OC)c(OC)cc21 (stereo not given in full),118
